In the supplement of paper PMC8047044:
Structures can show the parent of a compound that is named as a salt. ± gives the standard deviation of the averaged measurements.

Experiments:
Neuro-2a [1] = assay: neurite formation score, plate-normalized to DMSO control mean 5.04 (score (0-8 scale)); higher = more or longer neurites; details: 1 µM
Method: (§1)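 Neuro-2a mouse neuroblastoma cells in PLL-coated 96-well plates were pre-treated for 1 h in DMEM(+) with each kinase inhibitor at 1 µM, then switched to serum-free DMEM(-) with inhibitor to induce neurite outgrowth and fixed about 2-3 h later. Three blinded observers scored neurite formation from 0 (no neurites) to 8 (long neurites on almost all cells).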

Neuro-2a [2] = assay: as above; details: 0.1 µM
Method: as §1, with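 “at 0.1” for “at 1”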

SMILES	neurite formation score (Neuro-2a [1])	neurite formation score (Neuro-2a [2])
CCc1cncnc1N1CCN(Cc2nc3ccc(C(F)(F)F)cc3[nH]2)CC1	4.54	4.42
O=C(NC[C@H](O)CO)c1ccncc1Nc1ccc(I)cc1F	3.9	5.54
CN1CCN(C2CCN(C(=O)Nc3cc(Oc4ccc(NC(=O)C5(C(=O)Nc6ccc(F)cc6)CC5)c(F)c4)ccn3)CC2)CC1 [Golvatinib (E7050)]	4.14	3.76
CCOc1cc(C(=O)N2CCC(N3CCN(C)CC3)CC2)ccc1Nc1ncc2c(n1)N(C1CCCC1)c1ccccc1C(=O)N2C	4.02	4.25
CCN(CC)CCNC(=O)c1c(C)[nH]c(/C=C2\C(=O)Nc3ccc(F)cc32)c1C [Sunitinib]	5.63	5.58
Cc1cc(Nc2nc(N[C@@H](C)c3ncc(F)cn3)ncc2Cl)[nH]n1	3.8	
O=c1c(O)c(-c2ccc(O)c(O)c2)oc2cc(O)cc(O)c12 [Quercetin]	4.54	5.08
NC(=O)c1cccc(-c2cc(Nc3ccc(OC(F)(F)F)cc3)ncn2)c1	5.14	
CCNC(=O)Nc1ccc(-c2nc3c(c(N4CCOC[C@@H]4C)n2)CCN(C2COC2)C3)cc1	4.24	3.71
FC(F)(F)c1ccc(CNc2ccc(Cc3c[nH]c4ncccc34)cn2)cc1	3.54	5.08
O=C(NC1CCNCC1)c1n[nH]cc1NC(=O)c1c(Cl)cccc1Cl	5.57	5.88
Cc1c(Cn2c(C)nc3c(C(=O)O)cc(N4CCOCC4)cc32)cccc1C(F)(F)F	4.88	4.08
N#Cc1c(O)c2c(-c3ccc(-c4ccccc4O)cc3)csc2[nH]c1=O	5.69	5.58
Cc1ccc(F)c(NC(=O)Nc2ccc(-c3cccc4[nH]nc(N)c34)cc2)c1 [Linifanib (ABT-869)]	3.14	3.76
O=C1NC(=O)[C@@H](c2cn3c4c(cccc24)CCC3)[C@@H]1c1c[nH]c2ccccc12 [Tivantinib (ARQ 197)]	0.236	0.876
CC(=O)Nc1nc(C)c(-c2ccc(Cl)c(S(=O)(=O)NCCO)c2)s1	4.57	3.88
Cn1c(Nc2ccc(C(F)(F)F)cc2)nc2cc(Oc3ccnc(-c4ncc(C(F)(F)F)[nH]4)c3)ccc21	4.24	4.88
O=S(=O)(c1cccc2cnccc12)N1CCCNCC1 [Fasudil (HA-1077) HCl]	4.24	5.21
N#C/C(=C\c1ccc(O)c(O)c1)C(=O)NCc1ccccc1	4.02	4.58
O=c1cc(-c2ccccc2)oc2c(O)c(O)ccc12 [7,8-Dihydroxyflavone]	4.21	5.08
COc1ccc(CNC(=O)Nc2ncc([N+](=O)[O-])s2)cc1	4.91	4.71
CC1=C(C(=O)Nc2cc3cn[nH]c3cc2F)C(c2ccc(C(F)(F)F)cc2)CC(=O)N1 (stereo not given)	0.236	
O=C(Nc1nc2cccc(-c3ccc(CN4CCS(=O)(=O)CC4)cc3)n2n1)C1CC1	4.88 ± 0.58	5 ± 0.35
NC1(C(=O)N[C@@H](CCO)c2ccc(Cl)cc2)CCN(c2ncnc3[nH]ccc23)CC1	5.57	5.38
COc1ccc(CNc2nc(N(CCO)CCO)nc3c2ncn3C(C)C)cc1	5.57	

SMILES	neurite formation score (Neuro-2a [1])	neurite formation score (Neuro-2a [2])
CN1CCN(c2nc(C3=C(c4c[nH]c5ccccc45)C(=O)NC3=O)c3ccccc3n2)CC1 [Sotrastaurin (AEB071)]	5.96	
Cc1ccccc1CN1C2=NCCN2C(=O)C2=C1CCN(Cc1ccccc1)C2	4.63	4.25
Nc1nc(N)c2nc(-c3cccc(O)c3)c(-c3cccc(O)c3)nc2n1	4.24	3.38
CS(=O)(=O)N1CCC(NC(=O)c2[nH]ncc2NC(=O)c2c(Cl)cccc2Cl)CC1	4.47	5.09
CCOC(=O)c1cnc2ccc(-c3cncc(NS(=O)(=O)c4ccccc4)c3)cn12	-0.457	0.0843
COc1cc(C(=O)NC2CCN(C)CC2)ccc1Nc1ncc2c(n1)N(C1CCCC1)CC(F)(F)C(=O)N2C	4.29	4.25
CC(C)NC[C@@H](C(=O)N1CCN(c2ncnc3c2[C@H](C)C[C@H]3O)CC1)c1ccc(Cl)cc1	4.24	
CNC(=O)c1cccc(-c2ccc3c(N4CCOC[C@@H]4C)nc(N4CCOC[C@@H]4C)nc3n2)c1	4.29	4.58
CNC(=O)c1cc(Oc2ccc(NC(=O)Nc3ccc(Cl)c(C(F)(F)F)c3)cc2)ccn1 [Sorafenib Tosylate]	4.57	3.54
O=C(NCCCNc1nc(Nc2cccc(CN3CCOCC3)c2)ncc1C1CC1)C1CCC1	5.02	5.25
Cc1nc(Nc2n[nH]c3c2CN(C(=O)N[C@H](CN(C)C)c2ccccc2)C3(C)C)c2sccc2n1	4.02	4.92
COc1ccc2c(OCc3nnc4ccc(-c5ccccc5)nn34)ccnc2c1	4.54	5.75
OCCn1cc(-c2ccc3c(c2)CC/C3=N\O)c(-c2ccncc2)n1	3.69	4.58
CCc1cccc(CC)c1NC(=O)N1Cc2[nH]nc(NC(=O)c3ccc(N4CCN(C)CC4)cc3)c2C1	4.8	5.09
O=C1NC(=O)/C(=C/c2cccc(C(F)(F)F)c2)S1	4.36	4.92
COc1ccc(-c2ccc3c(N4CCOCC4)nc(N4C[C@@H](C)O[C@@H](C)C4)nc3n2)cc1CO	4.36	4.25
NC(=O)c1ccc(-c2nc(-c3ccc4c(c3)OCCO4)c(-c3ccccn3)[nH]2)cc1	4.36	4.92
N#CC1(c2ccc(NC(=O)c3cccnc3NCc3ccncc3)cc2)CCCC1 [Apatinib]	4.54	4.08
COc1cc(-c2cc(-c3ccc(N4CCNCC4)cc3)cnc2C)cc(OC)c1OC	4.47	5.09
COc1cc(N2CCC(N(C)C)CC2)ccc1Nc1ncc(Cl)c(Nc2ccccc2P(C)(C)=O)n1	4.57	4.38
COc1ncc(-c2ccc3nccc(-c4ccnnc4)c3c2)cc1NS(=O)(=O)c1ccc(F)cc1F	2.63	4.92
CNC(=O)c1ccccc1Nc1cc(Nc2ccc(N3CCOCC3)cc2OC)ncc1C(F)(F)F	5.02	5.58
CN1CCN(c2ccc(OC(F)(F)F)c(Nc3ncc4c(n3)-c3c(c(C(N)=O)nn3CCO)CC4)c2)CC1	4.88	4.42
COc1cc2nccc(Oc3ccc(NC(=O)C4(C(=O)Nc5ccc(F)cc5)CC4)cc3)c2cc1OC [Cabozantinib malate (XL184)]	2.29	4.92
Cc1[nH]c2ccccc2c1C1=C(NCCc2ccc(F)cc2)C(=O)N(C)C1=O	4.54	2.42

SMILES	neurite formation score (Neuro-2a [1])	neurite formation score (Neuro-2a [2])
Cc1ccc(C(=O)Nc2cccc(C(F)(F)F)c2)cc1Nc1nc(-c2cccnc2)nc2c1cnn2C	3.96	4.25
O=C(O)c1ccc(-c2c[nH]c3ncc(-c4ccccc4)cc23)cc1C1CCCC1	5.29	3.92
CC(C)(C)c1cc(NC(=O)Nc2ccc(-c3cn4c(n3)sc3cc(OCCN5CCOCC5)ccc34)cc2)no1 [Quizartinib (AC220)]	4.57	5.21
Cn1cc(-c2ccc3nnc(Sc4ccc5ncccc5c4)n3n2)cn1	4.24	5.04
C[C@H]1Oc2cc(cnc2N)-c2c(nn(C)c2C#N)CN(C)C(=O)c2ccc(F)cc21	4.21	5.08
CO[C@H]1C[C@@H]2CC[C@@H](C)[C@@](O)(O2)C(=O)C(=O)N2CCCC[C@H]2C(=O)O[C@H]([C@H](C)C[C@@H]2CC[C@@H](O)[C@H](OC)C2)CC(=O)[C@H](C)/C=C(\C)[C@@H](O)[C@@H](OC)C(=O)[C@H](C)C[C@H](C)/C=C/C=C/C=C/1C [Rapamycin (Sirolimus)]	4.57	5.54
CC(C)(C)c1ccc(S(=O)(=O)/C=C/C#N)cc1	4.21	4.75
COc1ccc(S(=O)(=O)N(C(C)=O)c2ccccc2/C=C/c2cc[n+]([O-])cc2)cc1	0.569	3.54
Cc1c(NC(=O)c2ccc(C(C)(C)C)cc2)cccc1-c1cn(C)c(=O)c(Nc2ccc(C(=O)N3CCOCC3)cc2)n1	5.57	5.04
O=S(=O)(NCCNC/C=C/c1ccc(Br)cc1)c1cccc2cnccc12	4.54	4.75
Nc1ncnc2c1c(-c1cccc(OCc3ccccc3)c1)cn2C1CC(CN2CCC2)C1 (stereo not given)	3.24	4.71
Oc1ccc(-c2nc(-c3ccc(F)cc3)c(-c3ccncc3)[nH]2)cc1	4.57	4.71
C[C@@H]1CN(CC(=O)Nc2ccc3c(c2)Cc2cccc(-c4cc(=O)cc(N5CCOCC5)o4)c2S3)C[C@H](C)O1	3.9	5.21
COc1cc2nccc(Oc3ccc(NC(=O)Nc4cc(C)on4)c(Cl)c3)c2cc1OC [Tivozanib (AV-951)]	4.24	4.71
COc1cc(F)c(F)c(Nc2ccc(I)cc2F)c1NS(=O)(=O)C1(C[C@H](O)CO)CC1 [Refametinib]	4.14	3.42
O=C(NCCCNc1nc(Nc2cccc(NC(=O)N3CCCC3)c2)ncc1I)c1cccs1	5.24	4.54
C=CC(=O)Nc1cc2c(Nc3ccc(F)c(Cl)c3)ncnc2cc1OCCCN1CCOCC1 [Canertinib (CI-1033)]	4.57	4.71
C[S+]([O-])c1ccc(-c2nc(-c3ccc(F)cc3)c(-c3ccncc3)[nH]2)cc1 (stereo not given)	4.57	4.88
COc1cc(-c2cc(-c3cccc(O)c3)cnc2N)cc(OC)c1OC	3.88	4.08
CC[C@H](Nc1ncnc2[nH]cnc12)c1nc2cccc(F)c2c(=O)n1-c1ccccc1 [CAL-101 (Idelalisib, GS-1101)]	4.57	4.71
CCn1c2ccccc2c2cc(Nc3ccnc(NCCCN4CCOCC4)n3)ccc21	3.54	3.42
C#Cc1cccc(Nc2ncnc3cc(OCCOC)c(OCCOC)cc23)c1 [Erlotinib Hydrochloride]	4.57	5.21
O=C(Nc1cccnc1)c1cc(-c2ccnc(F)c2)ccc1OCc1ccccc1	3.88	5.08
